Screening results (PubChem)
CHT inh: inhibits the human high affinity choline transporter; CHT-expressing cells, membrane potential dye, choline response; active compounds read low; B-score at 10 µM; 0.86% of 310,000 active; AID 488975;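 active = B-score over 3 SD under the library average, and starting fluorescence ratio not unusually high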;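 also: choline stimulus applied at its EC90 after an EC20 pre-addition; B-score computed on integrated fluorescence ratio after choline addition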
EP2 modulator: EP2 receptor (human) modulation | induction, % at 25 µM | AID 940 | EP2-expressing cells, cAMP HTRF FRET, PGE2 co-stimulation | P43116 | 0.83% of 260,000 active;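 active = compounds whose cAMP rise, as percent of the full-agonist control response, exceeds 60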;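 also: rat C6 glioma line stably carrying human EP2 under a CMV promoter; the protocol text gives 20 µM as final concentration; 100% = response of wells given 1 µM PGE2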
Target sequence (P43116 whole entry, looked up): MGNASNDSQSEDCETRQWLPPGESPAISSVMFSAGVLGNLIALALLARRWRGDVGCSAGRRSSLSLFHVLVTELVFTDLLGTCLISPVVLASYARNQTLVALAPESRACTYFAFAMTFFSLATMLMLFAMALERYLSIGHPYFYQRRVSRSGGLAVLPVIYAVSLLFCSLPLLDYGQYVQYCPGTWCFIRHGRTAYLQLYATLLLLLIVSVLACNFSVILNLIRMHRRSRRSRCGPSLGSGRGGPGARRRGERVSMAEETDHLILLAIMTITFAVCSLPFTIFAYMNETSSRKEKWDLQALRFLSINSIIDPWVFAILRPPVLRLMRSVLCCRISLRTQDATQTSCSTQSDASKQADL
EP2 antag: blocks the human prostaglandin E2 receptor EP2; C6 glioma cells expressing human EP2, cAMP TR-FRET; cells stimulated with saturating PGE2; inhibition, % at 25 µM; AID 1422; 0.52% of 260,000 active; P43116;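 active = percent inhibition above 40 after rounding to a whole number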;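 also: rat C6 glioma host cells with rolipram phosphodiesterase inhibitor present; the protocol text gives 20 µM as final concentration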
CHT allo act: allosteric activators of human choline transporter CHT; Q9GZV3; CHT-expressing cells, membrane potential dye, choline EC20; active compounds read high; LV-AA mutant CHT in HEK293 cells; B-score at 10 µM; 0.49% of 310,000 active; AID 488977;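 active = initial fluorescence not abnormally high and integrated response B-score, plate-corrected, over 3 SD above library mean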
CHT block conf: human CHT inhibition, confirmatory screen | AID 493221 | shares compounds with CHT inh | CHT-expressing cells, choline membrane potential dye; LV-to-AA substituted CHT, HEK293 cells | CHT activity remaining % of control (active compounds read low), % at 10 µM | 70% of 2,400 active;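 active = choline transporter activity left, mean of duplicates at 10 µM, below buffer-only control mean minus 3 SD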;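 also: depolarization triggered by choline at its EC90 following an EC20 pre-addition; 0% = hemicholinium-3 full block and 100% = buffer-only control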
HEK293 CHT ctr: CHT inhibitor counter-screen hit in parental HEK293 cells | shares compounds with CHT inh | 4% of 2,400 active | membrane potential ratio readout (active if shifted either direction beyond buffer ±3SD; no single direction) at 10 µM | membrane potential dye, choline response; active = decrease or increase beyond buffer ±3SD | AID 493222;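 also: parental cells lack the transporter so any hit is non-specific; ratio is peak minus trough fluorescence over baseline after EC90 choline challenge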
* marks the source's active call; other numbers are inactive results; i = inactive; . = no result shown. Hits are enriched below; roughly 2.1% of the tested compounds scored in any of these assays.

SMILES | CHT inh | EP2 modulator | EP2 antag | CHT allo act | CHT block conf | HEK293 CHT ctr
COC(=O)C(C)n1cnc2scc(-c3ccccc3)c2c1=O (stereo unspecified) | . | 22 | 4 | . | . | .
O=C(CN1C(=O)c2ccccc2C1=O)Nc1ccc(Cl)cn1 | -5.1* | -7 | 0 | i | i | i
Cc1ccc(-c2nc3cc(N)ccc3o2)cc1 | i | -27 | . | i | . | .
CC(C)CCSc1cc(NCCO)c([N+](=O)[O-])c2nonc12 | -5.8* | -28 | 4 | i | i | i
CCOC(=O)c1ccccc1Oc1c(F)c(F)nc(NCCO)c1F | -5.5* | -14 | 1 | i | 55%* | i
O=[N+]([O-])c1ccc(Nc2ccccc2O)c2nonc12 | -5.9* | . | . | i | 53%* | i
Cc1cccc(C(=O)Nc2sc(C)c(-c3ccccc3)c2C#N)c1 | i | -20 | 8 | i | . | .
Cc1ccc(NC(=O)c2ccc(Cn3cc([N+](=O)[O-])cn3)cc2)c(C)c1 | -5.2* | -46 | 7 | i | 42%* | i
Nc1ccc2oc(-c3cccc4ccccc34)nc2c1 | i | -36 | 26 | i | . | .
COc1ccc(CNC(=S)NC2CCCC2)cc1 | -15* | -1 | 10 | i | i | i
CCOc1cc(N2CCOCC2)c(OCC)cc1NC(=O)Cc1ccccc1 | -8.6* | -3 | 11 | i | 57%* | i
NC(=O)Cn1c(=O)n(CCCC(=O)NC2CCN(Cc3ccccc3)CC2)c(=O)c2ccccc21 | -5.6* | 9 | 12 | i | i | i
Cc1cc(C)c(C#N)c(N)n1 | -8.6* | 17 | 6 | i | i | i
Cc1c(O)ccc2c(CN3CCOCC3)cc(=O)oc12 | i | . | . | i | . | .
CCN(CC)C(=O)c1ccc(COc2ccccc2Br)o1 | -8.2* | 6 | 3 | i | 58%* | i
Cc1cccc(C(=O)NNC(=S)NC(=O)c2ccccc2)c1 | -7.4* | . | . | i | 41%* | i
N#C/C(=C/c1cn(-c2ccccc2)nc1-c1cccc(OCc2ccccc2)c1)C(=O)NCCCn1ccnc1 | i | 4 | 3 | i | . | .
CCSc1nnc2n1C(C)(C)Cc1ccccc1-2 | -5* | 3 | . | i | 41%* | i
COc1ccc2[nH]c(=O)c(C(c3nnnn3Cc3ccc(F)cc3)N(C)C3CCCCC3)cc2c1 (stereo unspecified) | . | 21 | 10 | . | . | .
CCC1(C)Cc2c(sc3nnn(CC(=O)Nc4ccccc4)c(=O)c23)CO1 (stereo unspecified) | i | 10 | 6 | i | 58%* | i
CCOC(=O)C1CCN(S(=O)(=O)c2ccccc2)CC1 | i | . | . | i | . | .
COc1ccc(C(=O)Nc2cc(C)c(NC(=O)C34CC5CC(CC(C5)C3)C4)cn2)cc1 | . | -73 | 15 | . | . | .
O=C(c1cccc(Oc2ccc([N+](=O)[O-])cc2Cl)c1)N1CCCCC1 | -7.4* | -66 | 3 | i | 48%* | i
COc1ccc(N2C(=O)C(CC(=O)Nc3ccccc3)N(CCc3ccc(OC)c(OC)c3)C2=O)cc1 (stereo unspecified) | -8.7* | -1 | 4 | i | i | i
O=C(Nc1ccccc1Cl)c1cc2ccccc2o/c1=N\O | i | . | . | i | . | .
SMILES | CHT inh | EP2 modulator | EP2 antag | CHT allo act | CHT block conf | HEK293 CHT ctr
CCOC(=O)c1c(-c2ccccc2)csc1NC(=O)CCN1CCOCC1 | i | 42 | 6 | i | . | .
NC(=O)C1CCN(C(=O)Cn2c(-c3cccs3)cc3cccnc32)CC1 | . | -2 | 3 | . | . | .
Cc1ccc(Nc2cc(C)nc3ncnn23)c(Cl)c1 | -5.6* | 31 | 3 | i | i | i
COc1cccc(-c2nc3cnccn3c2NC2CCCC2)c1OC | . | -57 | 11 | . | . | .
Cc1ccc(C(=O)NCC(=O)N2CCC(Cc3ccccc3)CC2)cc1 | -5.2* | . | . | i | 59%* | i
O=C(NC1CCCC1)c1sc(=S)n2c1[nH]c(=O)c1ccccc12 | -5* | -20 | 12 | i | i | i
COc1ccc(NS(=O)(=O)c2ccc(-n3cnnn3)cc2)cc1OC | i | . | . | i | . | .
CC(=O)CCCCn1cnc2c1c(=O)n(C)c(=O)n2C | i | . | 13 | i | . | .
O=C(CCCN1C(=O)/C(=C/c2cccs2)SC1=S)NC1CCCCC1 | . | -73 | 17 | . | . | .
Cn1c(N2CCN(S(=O)(=O)c3ccc(F)cc3)CC2)nc2ccccc21 | i | -70 | 19 | i | . | .
CC1CCN(S(=O)(=O)c2ccc3c(ccn3CCC(=O)N3CCCCC3)c2)CC1 | i | . | . | i | . | .
COC(=O)/C(=C/c1c[nH]c2ccccc12)[N+](=O)[O-] | -4.9* | -48 | 141* | i | 58%* | i
Cc1noc(C)c1S(=O)(=O)Nc1ccccc1Oc1ccccc1 | -13* | 26 | 10 | i | i | i
Cc1cc(NC(=O)c2cnn3c(C(F)F)cc(-c4ccccc4)nc23)no1 | i | -12 | 4 | i | . | .
CCOC(=O)C1(Cc2cccc(OC)c2)CCN(CC2CC=CCC2)CC1 (stereo unspecified) | i | -34 | 2 | i | . | .
Cn1c(C(=O)N(Cc2ccc3c(c2)OCO3)CC2CC=CCC2)cc2sccc21 (stereo unspecified) | . | 39 | 9 | . | . | .
CCOCCCNC(=O)c1ccc(Cl)c(S(=O)(=O)N2CCOCC2)c1 | . | -22 | 8 | . | . | .
CN1C[C@@H]2C(c3ccc(C(F)(F)F)cc3)C3(c4cccnc4)CC2(C3)[C@H]1c1ccccc1 (stereo partly specified) | -5.2* | 2 | 10 | i | 70%* | i
COc1ccc([N+](=O)[O-])c(S(=O)(=O)c2ccccc2)n1 | -5.3* | -43 | 6 | i | 44%* | i
c1ccc(CCCCN2C(Nc3ccccc3)=NC[C@@H]2Cc2ccccc2)cc1 | -7.5* | . | . | i | 32%* | i
COc1ccc(Cc2noc(CN(C)CC(O)c3ccccc3)n2)cc1OC (stereo unspecified) | -5.7* | 3 | 4 | i | i | i
Cc1ccc(NS(=O)(=O)c2cccc(C(=O)NCC(c3ccco3)N3CCCCC3)c2)cc1 (stereo unspecified) | -13* | . | . | i | 2.4%* | i
O=C(O)C1C2C=CC(C3CC23)C1C(=O)O (stereo unspecified) | i | -2 | 6 | i | . | .
Cc1cc(C)c(S(=O)(=O)N2CCC(c3nc4ccccc4[nH]3)CC2)c(C)c1 | . | -101 | 7 | . | . | .
Cc1nc([N+](=O)[O-])c(Br)n1Cc1ccccc1 | -10* | -14 | 5 | i | 61%* | i
CC(C)(C)c1ccc(C(=O)CC(Sc2ccc(Cl)cc2)C(=O)O)cc1 (stereo unspecified) | -8.4* | -26 | 8 | i | 6.4%* | i
